Only a selection was taken, and hits are over-represented in it overall.
HT1080-NT tox = kills 2HG-producing HT-1080-NT fibrosarcoma cells; Potency, µM (series often up to 46.1 µM), for inactives: at the top dose activity, negative = less viability, hits mostly cytotoxic; 1.6% of 360,000 active; HT-1080-NT fibrosarcoma viability, CellTiter-Glo ATP luminescence, 48 h;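 also: NT is the 2HG producing partner of a matched IDH1 knockdown line; potency is read from the fitted curve at half-maximal effect; 0% = DMSO-treated cells and -100% = media-only wells without cells; nearly all actives have a fitted effect of over 55% in size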
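HT-1080-NT; 750 cells/well; 5% FBS RPMI; 48 h compound, 37 degrees C; CellTiter-Glo luminescence; curve fitting and curve-class assignment.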
TDP1 cell noCPT = qHTS for Inhibitors of human tyrosyl-DNA phosphodiesterase 1 (TDP1): qHTS in cells in absence of CPT. DT40 Tdp1-/- hTDP1 cells, no CPT, ATP luminescence, 48 h. Potency, µM (doses to about 46.2 µM), without a hit: at the highest dose activity change, negative = growth inhibition, usual class: inhibitors. 15% of 420,000 active. AID 686978, 2013; also: potency is read from the fitted curve at half-maximal effect; nearly all actives have a fitted effect of over 55% in size
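Compound effects on proliferation are scored in DT40 Tdp1-/-;hTDP1 cells in the absence of CPT. ATP levels (CellTiter-Glo luminescence) are recorded after a ≥48 hr, 37 °C incubation.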
HT1080 IDH1KD tx = toxicity to HT-1080 IDH1 knockdown cells (counter line) | HT-1080 IDH1 knockdown viability, ATP luminescence, 48 h | Potency, µM (series often up to 46.1 µM), inactives show top-dose activity, negative = toxicity, usual class: cytotoxic | 2% of 360,000 active;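 also: potency is read from the fitted curve at half-maximal effect; 0% = DMSO wells and -100% = cell-free medium wells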
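Luminescent ATP read-out (CellTiter-Glo, 10 min at room temperature) after 48 h compound exposure at 37 °C gave viability of IDH1-knockdown HT-1080 cells. Activity was normalised to DMSO and cell-free wells, then fitted as concentration-response curves.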
IL1B secr inh = inflammasome signaling inhibition, IL-1 beta readout | 4.7% of 360,000 active | activity change, % at 57.5 µM | THP-1 LPS/ATP IL-1B secretion, AlphaLISA, 16 h; hits give low values | AID 743279; in the data active = activity change below about -50%; inconclusive = mostly about -30% to -49%
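THP-1 cells pretreated 1 hr with compounds (up to 57.5 uM final), then stimulated with LPS (250 ng/mL final) plus ATP (1.25 mM final); secreted IL-1B measured by AlphaLISA after 16 hr, decreased signal indicating inhibition.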
TDP1 cell CPT = growth inhibition of DT40 Tdp1-/-;hTDP1 cells with camptothecin (screen for TDP1 inhibitors); Potency, µM (top dose mostly 46.2 µM), inactives show at the highest dose activity change, negative = growth inhibition, hits mostly inhibitors; 12% of 420,000 active; AID 686979; chicken DT40 Tdp1-/-;hTDP1 cells + 20 nM CPT, ATP luminescence, 48 h; also: potency is read from the fitted curve at half-maximal effect; nearly all actives have a fitted effect of over 55% in size
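Chicken DT40 Tdp1-/- cells complemented with human TDP1, 400 cells/well, exposed to compounds plus 20 nM camptothecin for at least 48 h at 37 C; viability read as ATP content by CellTiter-Glo luminescence.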
12-LOX inh = blocks human arachidonate 12S-lipoxygenase | P18054 | Potency, µM (doses to about 108 µM), without a hit: at the highest dose activity change, negative = inhibition, usual class: inhibitors | 1.1% of 580,000 active | purified 12hLO, xylenol orange hydroperoxide absorbance; also: potency is read from the fitted curve at half-maximal effect
Target sequence (P18054 whole entry, looked up): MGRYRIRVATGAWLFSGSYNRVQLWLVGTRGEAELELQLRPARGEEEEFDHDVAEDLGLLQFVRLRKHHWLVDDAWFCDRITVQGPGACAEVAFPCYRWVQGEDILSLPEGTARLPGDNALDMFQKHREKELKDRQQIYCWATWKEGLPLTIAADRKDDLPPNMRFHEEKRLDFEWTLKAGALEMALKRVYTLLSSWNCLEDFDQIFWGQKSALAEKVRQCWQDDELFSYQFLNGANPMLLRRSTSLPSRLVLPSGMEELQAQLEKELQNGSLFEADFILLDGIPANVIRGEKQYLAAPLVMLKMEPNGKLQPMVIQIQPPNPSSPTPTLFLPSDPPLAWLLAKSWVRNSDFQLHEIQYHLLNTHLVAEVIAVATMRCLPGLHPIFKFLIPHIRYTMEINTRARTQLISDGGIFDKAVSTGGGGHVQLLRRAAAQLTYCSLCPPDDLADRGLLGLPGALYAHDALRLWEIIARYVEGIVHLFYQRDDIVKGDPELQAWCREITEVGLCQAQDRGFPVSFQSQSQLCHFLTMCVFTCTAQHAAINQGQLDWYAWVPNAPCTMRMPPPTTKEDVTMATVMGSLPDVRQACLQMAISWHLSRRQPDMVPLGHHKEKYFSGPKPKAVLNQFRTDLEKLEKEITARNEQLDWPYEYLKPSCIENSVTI
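Hydroperoxide product was detected by ferrous iron/xylenol orange as the 573 to 405 nm absorbance ratio. Arachidonic acid at 40 uM (final) was turned over for 30 min at room temperature by 150 nM human 12hLO, pH 7.0 Hepes buffer, after 15 min compound preincubation.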
* = called active by the depositor. Unless noted, calls follow the shape of the dose curve; as a rule, active = well fitted curve in the direction sought with a large enough effect; inconclusive = small, poorly fitted or top-dose-only effect, or another doubt; inactive = no such curve, though single readings can be large; an effect the other way counts as inactive or inconclusive. Unless noted, % is scaled to controls: 0 for no effect and ±100 for the full control effect.

Results for CCOC(CNC(=O)c1cccn2c(=O)c3cc(Cl)ccc3nc12)OCC ?
HT1080-NT tox: 18.1%; TDP1 cell noCPT: 13µM*; HT1080 IDH1KD tx: -1.1%; IL1B secr inh: -6.4; TDP1 cell CPT: 11.6µM*; 12-LOX inh: 7.2%

Results for CCn1nc(C)cc1C(=O)N1CCCC(C(=O)c2ccc3ccccc3c2)C1 (stereo unspecified) ?
HT1080-NT tox: -5.9%; TDP1 cell noCPT: 7.31µM*; HT1080 IDH1KD tx: -6.5%; IL1B secr inh: -16.6; TDP1 cell CPT: 11.6µM*; 12-LOX inh: -2.0%

What do the screens show for `CC(C)(C)OC(=O)CC[C@@H](C(=O)NCCCCCCCCCCC(=O)N1CCN(C(=O)OC(C)(C)C)CC1)n1cc(CCCCCNC(=O)OC(C)(C)C)nn1`?
HT1080-NT tox: -7.1%; TDP1 cell noCPT: 4.11µM*; HT1080 IDH1KD tx: -2.9%; IL1B secr inh: 4.6; TDP1 cell CPT: 5.8µM*; 12-LOX inh: -25.9%

Results for Cn1c2ccccc2c2cc(/C=C(\NC(=O)c3ccccc3)C(=O)O)ccc21 ?
HT1080-NT tox: -10.7%; TDP1 cell noCPT: -9.2%; HT1080 IDH1KD tx: -1.3%; IL1B secr inh: 18.1; TDP1 cell CPT: 10.9%; 12-LOX inh: inconclusive

Results for COc1cc(=O)n2c(c1C(=O)NCc1ccccc1Cl)CCCC2 ?
12-LOX inh: -0.1%

What do the screens show for `CC(C)CN(CC(C)C)CC(O)Cn1cc(/C=C/C(=O)c2ccccc2)c2ccccc21` (stereo unspecified)?
TDP1 cell noCPT: 4.61µM*; TDP1 cell CPT: 4.11µM*; 12-LOX inh: inconclusive

How did CNc1c(NC(=O)c2cc(OC)ccc2Br)c(=O)oc2ccccc12 do in these assays?
12-LOX inh: -19.2%

How did O=C(N/N=C/c1ccc2c(c1)OCO2)c1ccc(COc2cccc3cccnc23)cc1 do in these assays?
HT1080-NT tox: inconclusive; TDP1 cell noCPT: 25.9µM*; HT1080 IDH1KD tx: inconclusive; IL1B secr inh: -18.1; TDP1 cell CPT: inconclusive; 12-LOX inh: -0.5%

Results for Cc1ccc(NC(=O)CCCc2ccccc2)nc1 ?
HT1080-NT tox: -3.9%; TDP1 cell noCPT: -8.8%; HT1080 IDH1KD tx: -2.4%; IL1B secr inh: -14.8; TDP1 cell CPT: -3.2%; 12-LOX inh: -21.1%

What do the screens show for `COc1ccc([C@H]2N[C@]3(CCCN(Cc4ccc(F)cc4)C3=O)[C@H]3C(=O)N(Cc4ccccc4)C(=O)[C@@H]23)cc1`?
HT1080-NT tox: 1.9%; TDP1 cell noCPT: inconclusive; HT1080 IDH1KD tx: -3.4%; IL1B secr inh: -2.3; TDP1 cell CPT: inconclusive; 12-LOX inh: 35.5µM*

How did CC(=O)c1ccc(NC(=O)Cn2cnc3c2c(=O)n(C)c(=O)n3C)cc1 do in these assays?
12-LOX inh: -2.3%

Results for CC(C)CNC(=O)c1cccc(NC(=O)c2ccc(Cl)c([N+](=O)[O-])c2)c1 ?
HT1080-NT tox: -2.6%; TDP1 cell noCPT: 20.6µM*; HT1080 IDH1KD tx: -0.1%; IL1B secr inh: -111.6*; TDP1 cell CPT: 20.6µM*; 12-LOX inh: -0.3%

What do the screens show for `CC(C)NC(=O)CNC(=O)CCc1ncc(-c2ccc(Cl)cc2)o1`?
12-LOX inh: 3.3%

What do the screens show for `COc1ccc(C(=O)C2CCCN(C(=O)c3ccc4cc[nH]c4c3)C2)c(C)c1` (stereo unspecified)?
HT1080-NT tox: -1.2%; TDP1 cell noCPT: inconclusive; HT1080 IDH1KD tx: -4.9%; IL1B secr inh: 18.2; TDP1 cell CPT: 16.4µM*; 12-LOX inh: 12.3%

What do the screens show for `O=S(=O)(Nc1ccc(N2CCCCC2)cc1)c1cccc2cccnc12`?
HT1080-NT tox: 1.9%; TDP1 cell noCPT: inconclusive; HT1080 IDH1KD tx: -12.1%; IL1B secr inh: 13.5; TDP1 cell CPT: inconclusive; 12-LOX inh: 0.0%

Results for COc1cccc(C(O)c2nc(-c3cc(F)cc(F)c3)cs2)c1 (stereo unspecified) ?
HT1080-NT tox: 0.4%; TDP1 cell noCPT: inconclusive; HT1080 IDH1KD tx: -0.9%; IL1B secr inh: -20.0; TDP1 cell CPT: 20.6µM*; 12-LOX inh: 12.9%

Results for O=C(COC(=O)c1ccccc1O)NCCC1=CCCCC1 ?
HT1080-NT tox: -1.9%; TDP1 cell noCPT: 18.4µM*; HT1080 IDH1KD tx: 0.2%; IL1B secr inh: -27.8; TDP1 cell CPT: -2.1%; 12-LOX inh: 3.5%

How did COc1cccc(CNC(=O)Cc2ccc(-n3c(=O)[nH]c4ccccc4c3=O)cc2)c1 do in these assays?
HT1080-NT tox: inconclusive; TDP1 cell noCPT: 3.26µM*; HT1080 IDH1KD tx: inconclusive; IL1B secr inh: 23.8; TDP1 cell CPT: 4.61µM*; 12-LOX inh: -1.2%

How did COC(=O)C1=C(CS(=O)(=O)c2ccccc2)NC(=O)NC1c1ccccc1 (stereo unspecified) do in these assays?
HT1080-NT tox: 29.8%; TDP1 cell noCPT: 6.8%; HT1080 IDH1KD tx: 26.1%; IL1B secr inh: 10.0; TDP1 cell CPT: -0.8%; 12-LOX inh: -25.8%

Results for O=C(CCc1c[nH]c2ccccc12)N1CCCC1CN1CCCC1 (stereo unspecified) ?
12-LOX inh: -0.1%

How did CC1CC(C)CN(C(C)C(=O)Nc2cc(S(=O)(=O)N3CCCCC3)ccc2Cl)C1 (stereo unspecified) do in these assays?
HT1080-NT tox: -4.7%; TDP1 cell noCPT: 14.6µM*; HT1080 IDH1KD tx: -2.5%; IL1B secr inh: -15.3; TDP1 cell CPT: inconclusive; 12-LOX inh: 14.6%

Results for COC(=O)C1(CC2CC(c3ccccc3)=NO2)CCN(C(=O)OC(C)(C)C)CC1 (stereo unspecified) ?
HT1080-NT tox: -4.5%; TDP1 cell noCPT: 20.6µM*; HT1080 IDH1KD tx: -1.6%; IL1B secr inh: -8.9; TDP1 cell CPT: inconclusive; 12-LOX inh: -26.2%

How did CCCCCn1cc(CCC(=O)Nc2ccc(Oc3cccnc3)cc2)c2ccccc21 do in these assays?
12-LOX inh: -15.9%

Results for CCC1=Nc2cc(C(=O)N3CCC(C)CC3)ccc2Sc2ccc(C)cc21 ?
TDP1 cell noCPT: 16.4µM*; TDP1 cell CPT: 16.4µM*; 12-LOX inh: -5.7%

Results for COc1ccc(S(=O)(=O)NCCS(=O)(=O)N2CCN(c3ccccc3)CC2)cc1OC ?
TDP1 cell noCPT: inconclusive; TDP1 cell CPT: inconclusive; 12-LOX inh: -15.8%

Screening data as filed in PubChem BioAssay.
